Assay outcomes: PubChem, several laboratories
In the library only some 1.5% were active in any assay of this set; here they are far more common.
CCHF vOTU inh-1 – CCHFV vOTU protease inhibition; Pep-AMC fluorescence; inhibition, % at 11.5 µM; 0.55% of 370,000 active; AID 651958; also: 0% = vehicle wells with enzyme and 100% = no enzyme wells
PrPC surface inh – cell surface PrPC inhibition, primary TR-FRET screen. P04156. TR-FRET read-out. inhibition, % at 13.8 µM. 0.43% of 370,000 active. AID 720596; in the data active = inhibition above about 24%; also: 0% = median of the test wells and 100% = reference compound wells
PriA SSB inh – blocks PriA binding to SSB C-terminal tail | AlphaScreen SSBct-PriA binding, biotinylated peptide | inhibition, % at 33 µM | 0.6% of 430,000 active | AID 1272365; in the data active = inhibition mostly above about 37%, no sharp cut-off; inactive = mostly below about 20%;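 also: plate controls were negative control peptide for no effect and reference peptide for full effect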
BH1578 lux ind – induces V. cholerae light production without autoinducers; activation, % at 18.7 µM; V. cholerae BH1578 lux reporter, luminescence, 6 h; 0.16% of 350,000 active; AID 588436; in the data active = activation mostly above about 9.7%, no sharp cut-off
VHR inh abs – DUSP3 (human) phosphatase inhibition; P51452; recombinant VHR phosphatase, pNPP absorbance; inhibition, % at 13.3 µM; 0.52% of 290,000 active; in the data active = inhibition above about 50%
TcdB GH inh – inhibitors of Clostridioides difficile toxin B glycohydrolase; P18177; TcdB glycohydrolase enzymatic assay, plate reader; inhibition, % at 9.99 µM; 0.24% of 350,000 active; in the data active = inhibition above about 10%
CCHF vOTU inh-2 – CCHFV vOTU protease inhibition, confirmation | 17% of 1,900 active | shares compounds with CCHF vOTU inh-1 | inhibition, % at 11.5 µM | Recombinant CCHFV vOTU, Pep-AMC fluorescence
PrPC TRFRET cf – cell surface PrPC inhibition, TR-FRET confirmation; shares compounds with PrPC surface inh; cell surface PrPC level; inhibition, % at 13.8 µM; 65% of 1,500 active; AID 743200; in the data active = inhibition above about 25%
LD9 cytotox – LD9 cell cytotoxicity, PrPc inhibitor counter-screen; shares compounds with PrPC surface inh; LD9 cells cytotoxicity, luminescence viability; inhibition, % at 13.8 µM; 29% of 1,500 active; AID 743201; in the data active = inhibition above about 9.5%
* = called active by the depositor; i = inactive; nt = no result shown. Rule as the data show it, unless noted: active = inhibition above about 30%; inactive = the rest.

SMILES	CCHF vOTU inh-1	PrPC surface inh	PriA SSB inh	BH1578 lux ind	VHR inh abs	TcdB GH inh	CCHF vOTU inh-2	others
O=C(CSc1n[nH]c(-c2cccnc2)n1)Nc1ccccc1	6.0	-0.4	-9.5	i	-5.3	nt	nt
COc1ccc(C(CNC(=O)C(=O)NC2CCCCC2)N2CCN(C)CC2)cc1 (centres undefined)	31.7*	-7.5	-4.8	-6.2	nt	-1.2	-13.6
COc1cc(CNc2ncnc3c2ncn3[C@H]2CN(Cc3cccc(C(F)(F)F)c3)C[C@@H](CO)O2)cc(OC)c1OC	31.0*	-2.4	nt	-0.7	nt	-6.9	-8.7
CCc1nnc(NC(=O)CSc2ncc(-c3ccc(Cl)cc3)n2C)s1	nt	nt	-12.0	nt	nt	nt	nt
CC1CN(C(C)C)C(=S)NC1=O (centres undefined)	-3.9	-4.5	-6.5	nt	nt	1.2	nt
O=C(NCc1ccc(F)cc1)Nc1nnc([C@@H]2C[C@H](O)[C@@H](CO)O2)s1	33.6*	-8.1	nt	i	nt	-0.3	-14.0
CCOC(=O)N1CCN(Cc2c(F)cccc2F)CC1	-1.3	-8.2	-5.6	i	7.6	nt	nt
CCc1ccc(NS(=O)(=O)c2[nH]ncc2C(=O)n2nc(C)cc2C)cc1	nt	nt	2.0	nt	nt	nt	nt
COCCOc1cc(NC(=O)c2sccc2Oc2ccc([N+](=O)[O-])cc2F)c(Cl)cc1Cl	8.7	-14.4	26.1	4.2	-1.8	nt	nt
Cc1cc([N+](=O)[O-])c(NCCCO)c([N+](=O)[O-])c1	nt	nt	24.2	nt	nt	nt	nt
C=CC[C@@H](CC(=O)N[C@@H](CO)Cc1ccccc1)C(=O)N[C@H](COC(=O)[C@@H](CC=C)CC(=O)OC(C)(C)C)Cc1ccccc1	39.4*	-0.8	-10.3	-1.0	nt	0.0	-6.0
CC[n+]1c(-c2ccccc2)c2cc(N)ccc2c2ccc(N)cc21	91.0*	-19.2	65.4	i	nt	1.5	89.8*
CCOC(=O)c1cnc2cc(-c3ccc(C)cc3)nn2c1C	29.5*	-2.1	nt	i	nt	0.2	-22.3
COc1cc(C(=O)OCCCOC(=O)c2cc(OC)c(OC)c(OC)c2)cc(OC)c1OC	-11.0	-1.5	-5.9	i	10.5	-1.2	nt
O=C(/C=C\c1ccc2c(c1)OCO2)NNC(=O)c1ccc(=O)n(Cc2ccccc2)c1	nt	nt	6.0	nt	nt	nt	nt
CCCCC[C@@H](C)N1C[C@H](COCc2ccccc2)Oc2cc(N3CCC[C@@H]3CO)ccc2S1(=O)=O	32.6*	15.4	nt	nt	nt	-0.3	16.9
CC1(C)CC(=O)C=C(Nc2ccc(Br)cn2)C1	30.6*	-3.0	1.9	-0.4	3.1	-0.5	-1.3
O=C(Nc1ccc(-c2nc3ccccc3[nH]2)cc1)c1ccc2c(c1)OCO2	36.1*	7.3	4.0	i	20.0	1.2	-39.2
O=S(=O)(c1ccccc1)N(CC(F)(F)F)c1ccc(C(O)(C(F)(F)F)C(F)(F)F)cc1	34.0*	32.9*	nt	-0.1	nt	3.7	-0.2	PrPC TRFRET cf=13.6;LD9 cytotox=-3.1
CCCNC1=C(N(C(C)=O)c2cccc(F)c2)C(=O)c2ccccc2C1=O	70.0*	-37.0	16.7	-0.2	-11.0	2.8	46.0*
CCn1c(SCC(=O)Nc2ccc(C(=O)OC)cc2)nnc1-c1cccs1	-2.0	-3.4	-3.1	-0.7	-8.7	nt	nt
Cc1nn(-c2ccccc2)c(N)c1N=Nc1ccccc1	20.1	-12.5	58.3	-0.3	-8.5	1.0	nt
CCSc1ccccc1C(=O)NCC1CCN(C(=O)OC)CC1	nt	nt	3.0	nt	nt	nt	nt
O=C(OC1CCOC1=O)c1cc(-c2cccs2)nc2ccccc12 (centres undefined)	-90.4	9.1	-23.0	0.3	-10.8	0.8	nt
CCOc1ccc(-n2c(=S)sc3c(=O)n(-c4ccc(F)cc4)c(SCC(=O)O)nc32)cc1	34.4*	-15.8	-2.1	-0.6	-29.1	7.1	-5.4
CCOC(=O)c1c(NC(=O)/C=C/C(=O)O)sc(C)c1-c1ccc(C(C)(C)C)cc1	45.3*	23.6	7.4	-0.3	23.4	-1.8	15.6
CC(Cc1ccoc1)NC(=O)Cc1ccc(S(=O)(=O)C(C)C)cc1 (centres undefined)	nt	nt	-4.0	nt	nt	nt	nt
CC(O)(c1ccc(F)c(F)c1)c1nc(/C=C/c2ccc(C(F)(F)F)cc2)cs1 (centres undefined)	32.5*	7.0	nt	i	nt	0.5	-5.6
C=CC[C@@H](CC(=O)N[C@H](CO)Cc1ccccc1)C(=O)N[C@@H](COC(=O)[C@H](CC=C)CC(=O)OC(C)(C)C)Cc1ccccc1	20.0	-3.4	5.9	i	nt	0.3	nt
NS(=O)(=O)c1ccc(NC(=O)c2cccc(OCc3ccccc3)c2)cc1	nt	nt	-14.0	nt	nt	nt	nt
